This note sets out measurements from PubChem BioAssay AID1347416 (National Center for Advancing Translational Sciences (NCATS), 2020).

About 1,600 (39%) of roughly 4,100 compounds were called active. Not shown: some 25% with an inconclusive outcome. Calls come from the whole dose curve; as a rule, active = well fitted inhibition curve with a large enough effect; inconclusive = small, poorly fitted or top-dose-only effect; inactive = no such curve, though single readings can be large or run the other way. This is one part of the list.
% is set by controls: 0 for no effect and ±100 for the full control effect; potency is the fitted concentration of half-maximal effect.

The nature of the test: qHTS Validation assay for Inhibitors of Plasmodium falciparum Dd2 growth in vitro. Note: nearly all actives have a fitted effect of over 70% in size. The conditions noted are these: P. falciparum Dd2 in RBCs, SYBR Green growth, 72 h; series mostly up to 28.7 µM; activity change, negative = inhibition: at the top concentration. An excerpt: Malaria, a parasitic disease spread to humans through the bite of a Plasmodium infected Anopheles mosquito, continues to be a global health burden affecting millions of people, with an estimated 228 million cases and 405,000 deaths in 2018. Concerns about safety and limitations of current antimalarial treatments strongly emphasize the need to develop new therapeutic options. The scarce number of chemotypes and validated drug targets with efficacy against the liver stage, have hindered development of new antimalarials. To address this, a chemoprophylactic drug discovery effort was conducted through a combined phenotypic high-throughput asexual blood stage and liver stage screen, providing a robust foundation to identify liver-stage active lead chemotypes. Compounds were initially screened against Plasmodium falciparum Dd2 strain parasites using a in vitro SYBRGreen-1 based 72 hr proliferation assay to identify novel chemotypes to advance to liver stage assays. NIH/NCATS Early Translation Branch Assay Submitter (PI): Anton Simeonov Ph.D.
[…] Assay Protocol: PROTOCOL TABLE (as described by Inglese et al., 2007) SEQUENCE No. (e.g., 1, 2, 3, etc.); PARAMETER (e.g., Cells, Incubation, Reagent, etc.); VALUE; DESCRIPTION SEQUENCE, Parameter, Description 1; Reagent; 3 uL complete malaria growth medium, 1536 TC treated Black clear bottom plate 2; Controls; 23 nL positive control artesunate (300 nM final) to column 1; Neutral control DMSO to columns 2-4 3; Compound; 23 nL of compounds in dose response concentration (29 uM to 0.5 nM final) 4; Reagent; 5 uL malaria infected red blood cells (2.5% hematocrit final, 0.3% parasitemia 5; Time; 72 hours at 37C (5% O2, 5% CO2, 90% N2; 95% Rh) 6; Reagent; 2 uL lysis buffer/SYBRGreen-1, 25 sec shake immediately following dispense 7; Time; ~16 hours at 37C (5% O2, 5% CO2, 90% N2; 95% Rh) 8; Detector; EnVision (PerkinElmer) bottom read at 485/14nm excitation and 535/25 nm emission NOTES (numbers refer to sequence above): 1; Complete Malaria Growth Media: 1X RPMI-1640 w/L-glutamine, 5.5g/L Albumax II, 367 uM Hypoxanthine, 25 mM HEPES, 0.25% Sodium Bicarbonate, 35 uM Gentamicin sulfate 2; Controls were added using the Kalypsis Pintool (Wako USA) equipped with 1536 pinhead 3; Compounds were added in a 7-point, titration with a high final concentration of 29 uM by Pintool from seven inter-plate titrations of library plates and two DMSO control plates at the beginning and end (see Yasgar et al., 2008). 4; Red blood cells infected with Plasmodium falciparum Dd2 parasites were used. 6; Lysis buffer: 20 mM Tris-HCl, 10 mM EDTA, 0.16% Saponin, 1.6% Triton-X, 10X SYBR Green. REFERENCE: Inglese J, Shamu CE, Guy RK. 2007. Reporting data from high-throughput screening of small-molecule libraries. Nat Chem Biol. doi:10.1038/nchembio0807-438 Yasgar A, Shinn P, Jadhav A, Auld D, Michael S, Zheng W, Austin CP, Inglese J, Simeonov A. 2008. Compound Management for Quantitative High-Throughput Screening. J Lab Autom 13:79-89. doi:10.1016/j.jala.2007.12.004
On the technique in general: In qHTS, concentration-response curves come from the screen itself.
For the compound `CCOc1ccccc1C(=O)N1CCN(C(=O)c2nnn3c2COC(c2ccccc2)C3)CC1` (stereo not given), the Potency was 16.8 µM (active).

As to `Cc1nc(CCNC(=O)C2CC2)no1`, the “activity change, negative = inhibition” value is 12.3% (inactive).

With `CCN(CC)CCn1c(=N)n(CC(O)COc2ccccc2C)c2ccccc21` (stereo not given), the Potency is 3.35 µM (active).

Consider `COc1ccc2[nH]cc(CCNC(=O)C3(Cc4ccccc4)CCCCC(=O)N3)c2c1` (stereo not given), for which the Potency was 5.96 µM (active).

For the compound `CC(C)c1nc2c(c(-c3ccc(O)cc3)n1)CCN(Cc1ccccc1C(F)(F)F)CC2`, the Potency is 4.73 µM (active).

Turning to `Cc1cc(C(=O)CN2C(=O)NC(C)(c3cccc(Br)c3)C2=O)c(C)n1Cc1ccco1` (stereo not given), the Potency was 13.3 µM (active).

For `COCCOc1cc(-c2noc([C@@H]3CCCN3CC3CC3)n2)ccn1`, the Potency was 15.3 µM (active).

On to `CC1CCN(C(=O)CSc2nc(-c3ccc(C(C)C)cc3)no2)CC1`, for which the Potency was 1.19 µM (active).

As for `Cc1ccc(Oc2nc3c(c(=O)n(Cc4ccccc4)c(=O)n3C)n2C)cc1C`, the “activity change, negative = inhibition” value is 42.4% (inactive).

On to `CNC(=O)[C@@H]1C[C@H](Oc2ccccc2)CN1C(=O)c1cc2ccccc2[nH]1`, for which the “activity change, negative = inhibition” value was 5.84% (inactive).

`CC1=C[C@@H](CNCc2cccnc2)[C@H](C(C)C)C[C@H]1Cc1nnc(-c2ccc(N(C)C)cc2)o1`: the Potency was 5.31 µM (active).

For the compound `Cc1cc(Cl)ccc1-c1ccc(CNC2CN(C(=O)OC(C)(C)C)C2)cc1`, the “activity change, negative = inhibition” value is 37% (inactive).

`O=C(NC1CC1)c1ccccc1OCC1CCCN(Cc2cccc3[nH]ccc23)C1` (stereo not given): the Potency was 5.96 µM (active).

In the case of `CCN(CC)CCCNC(=O)c1nn(-c2ccc(OC)c(Cl)c2)c(=O)c2c1c1ccccc1n2C`, the Potency is 10.6 µM (active).

Regarding `COc1ccc(-c2nc3scc(CCNC(=O)c4cccc(Br)c4)n3n2)cc1`, the “activity change, negative = inhibition” value is 24.6% (inactive).

With `O=C(Nc1ccc(Cl)cc1)N1CCn2c(nn(-c3ccc([N+](=O)[O-])cc3)c2=O)C1`, the “activity change, negative = inhibition” value is 26.1% (inactive).

`Cc1ccc(-n2c(C)cc(C(=O)OCC(=O)N(C)C3CCS(=O)(=O)C3)c2C)cc1` (stereo not given): the Potency is 4.73 µM (active).

For the compound `O=C(c1ccco1)N1CC(Oc2cccc(-c3nc(-c4ccccc4)no3)c2)C1`, the “activity change, negative = inhibition” value was -21.8% (inactive).

On to `CCCCCn1c(=O)[nH]c2cc(C(=O)NCc3ccc(OC)cc3)ccc2c1=O`, for which the “activity change, negative = inhibition” value is 0.541% (inactive).

As for `O=c1c2cc3c(nc2ncn1Cc1ccccc1F)CCCC3`, the “activity change, negative = inhibition” value is 0% (inactive).

Consider `Cc1nc2c(c(-c3ccc(Cl)cc3)n1)CCN(C(=O)c1ccc(C(F)(F)F)cc1)CC2`, for which the “activity change, negative = inhibition” value is 31.3% (inactive).

For `CCOC(=O)c1cc(Sc2ccccc2N)cc(C(=O)OCC)n1`, the “activity change, negative = inhibition” value was -6.23% (inactive).

Take `Cc1cccc(CN2CCN(C(=O)CCl)CC2)c1`: the Potency was 13.3 µM (active).

In the case of `O=C(CC1C(=O)NCCN1Cc1cccc(Oc2ccccc2)c1)NCc1ccco1` (stereo not given), the “activity change, negative = inhibition” value was 45.2% (inactive).

As for `CC1=C[C@@H](CNCc2cccnc2)[C@H](C(C)C)C[C@H]1Cc1nnc(-c2ccc([N+](=O)[O-])cc2)o1`, the Potency was 5.31 µM (active).

Take `COc1ccc(Nc2cc(C)c3cc(NC(=O)c4cc(OC)cc(OC)c4)ccc3n2)cc1`: the Potency is 0.75 µM (active).

Consider `CCOC(=O)c1c(C)[nH]c(C)c1S(=O)(=O)N1CCCC(C(=O)N2CCN(c3cccc(C)c3C)CC2)C1` (stereo not given), for which the Potency was 1.33 µM (active).

On to `COc1cc2c3nnc(-c4ccc(F)cc4)c-3cn(Cc3ccccc3F)c2cc1OC`, for which the Potency was 3.76 µM (active).

Consider `O=c1cc(-c2ccccc2)c2ccc3c(c2o1)CN(Cc1cccc(Cl)c1)CO3`, for which the Potency was 0.842 µM (active).

As to `CCOC(=O)c1c(CNc2ccncc2)n(C)c2cc(Br)c(O)cc12`, the Potency is 2.66 µM (active).

Turning to `COc1cccc(NC(=O)Cn2cccc2-c2nc(-c3ccc(OC)c(F)c3)no2)c1`, the Potency was 6.68 µM (active).

For the compound `Cc1ccc(CN2CCc3nc(C(=O)Nc4cccnc4)oc3CC2)cc1`, the “activity change, negative = inhibition” value is -9.16% [at 43.1 µM] (inactive).

As for `COc1ccc(-c2cnc3[nH]cc(CC(=O)NCc4cccnc4)c3c2)cc1OC`, the Potency is 1.53 µM (active).

Take `CCOC(=O)c1cnc2ccc(OC)cc2c1Nc1ccc(N2CCN(C)CC2)cc1`: the Potency was 1.68 µM (active).

Consider `COc1cc(C)ccc1OCCSc1nc2ccc(NC(=O)c3cccs3)cc2s1`, for which the Potency is 13.3 µM (active).

In the case of `CCc1cc(=O)oc2cc(C)cc(OCC(=O)NCC(O)c3ccccc3)c12` (stereo not given), the Potency is 6.68 µM (active).

With `CCOc1ccc(C(=O)Nc2cc(C)on2)cc1`, the “activity change, negative = inhibition” value is -10.9% (inactive).

As to `CN(Cc1ccccc1)Cc1ccccc1OCC(O)CN1CCCCC1` (stereo not given), the Potency was 1.5 µM (active).

Regarding `CC(C)(C)c1ccc(OCCn2ccccc2=O)cc1`, the “activity change, negative = inhibition” value is -19.2% (inactive).

On to `NS(=O)(=O)c1ccc(NC(=O)CN2C(=O)COc3ccc(Cl)cc32)cc1`, for which the “activity change, negative = inhibition” value was 13.6% (inactive).

With `CC1(C)Cc2nc3sc4c(SCC(=O)O)ncnc4c3cc2CO1`, the “activity change, negative = inhibition” value was -5.19% (inactive).

Regarding `Cc1cccc(Oc2nc(-c3ccncc3)nc3ccccc23)c1`, the Potency is 7.5 µM (active).

For `O=C(c1ccccc1F)N1CCCCCC1c1nnc(-c2ccccc2)o1` (stereo not given), the “activity change, negative = inhibition” value is -13.5% (inactive).

As to `Cc1csc2nc(COc3ccc(NC(=O)c4ccccc4F)cc3)cc(=O)n12`, the “activity change, negative = inhibition” value was 26.8% (inactive).

As for `N#Cc1cc(C#N)c(N2CCN(c3cccc(Cl)n3)CC2)nc1N`, the Potency is 3.35 µM (active).
